# Assay results published in article PMC3218832.
# Assays:
# Test in all cases: protein binding microarray; high values mean tight binding
# Conditions in all cases: dsDNA, one strand shown
# RELARELA (p65 homodimer) = RELARELA (p65 homodimer) (Homo sapiens, UniProt Q04206 1-307)
# p50p50 homodimer = p50p50 homodimer (Homo sapiens, UniProt P19838 7-356)
# p52p52 homodimer = biological target: T1, p52p52 homodimer (Homo sapiens, UniProt Q00653 4-332)
# T1 sequence: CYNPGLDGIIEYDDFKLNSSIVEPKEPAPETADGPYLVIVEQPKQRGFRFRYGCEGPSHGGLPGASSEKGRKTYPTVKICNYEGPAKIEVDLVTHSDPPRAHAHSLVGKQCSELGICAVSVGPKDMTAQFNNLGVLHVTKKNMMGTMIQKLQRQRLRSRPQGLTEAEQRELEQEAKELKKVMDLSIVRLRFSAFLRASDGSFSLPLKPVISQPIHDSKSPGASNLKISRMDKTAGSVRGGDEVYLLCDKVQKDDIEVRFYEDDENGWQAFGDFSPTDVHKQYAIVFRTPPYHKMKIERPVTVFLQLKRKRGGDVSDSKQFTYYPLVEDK
# [1] = biological target: RELA (p65) subunit of heterodimer;p50 subunit (Homo sapiens;Homo sapiens, UniProt Q04206;P19838 1-307;7-356)
# Sequence of RELA (p65) subunit of heterodimer;p50 subunit (Q04206 1-307, chain 1 of 2): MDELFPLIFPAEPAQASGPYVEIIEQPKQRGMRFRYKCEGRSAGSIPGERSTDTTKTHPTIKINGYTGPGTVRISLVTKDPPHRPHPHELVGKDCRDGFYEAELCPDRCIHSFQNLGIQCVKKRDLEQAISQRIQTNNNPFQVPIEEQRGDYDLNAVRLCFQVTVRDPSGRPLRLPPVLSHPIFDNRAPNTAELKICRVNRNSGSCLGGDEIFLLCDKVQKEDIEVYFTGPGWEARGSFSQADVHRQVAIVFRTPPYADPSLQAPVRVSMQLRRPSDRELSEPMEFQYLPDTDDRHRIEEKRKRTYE
# Sequence of RELA (p65) subunit of heterodimer;p50 subunit (P19838 7-356, chain 2 of 2): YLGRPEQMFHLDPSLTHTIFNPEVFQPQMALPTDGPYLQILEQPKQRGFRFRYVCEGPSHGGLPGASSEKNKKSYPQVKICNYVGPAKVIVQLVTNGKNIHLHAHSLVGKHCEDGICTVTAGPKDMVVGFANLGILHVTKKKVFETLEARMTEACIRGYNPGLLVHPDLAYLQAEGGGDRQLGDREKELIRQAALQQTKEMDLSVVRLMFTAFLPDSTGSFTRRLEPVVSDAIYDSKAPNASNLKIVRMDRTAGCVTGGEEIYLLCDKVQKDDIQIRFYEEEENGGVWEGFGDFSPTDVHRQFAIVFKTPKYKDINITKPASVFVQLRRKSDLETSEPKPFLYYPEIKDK
# [2] = biological target: RELA (p65) subunit of heterodimer;p52 subunit (Homo sapiens;Homo sapiens, UniProt Q04206;Q00653 1-307;4-332)
# RELB subunit;p50 subunit = RELB subunit;p50 subunit (Homo sapiens;Homo sapiens, UniProt Q01201;P19838 120-401;7-356)
# RELB subunit;p52 subunit = biological target: T2, RELB subunit;p52 subunit (Homo sapiens;Homo sapiens, UniProt Q01201;Q00653 120-401;4-332)
# T2 sequence 1: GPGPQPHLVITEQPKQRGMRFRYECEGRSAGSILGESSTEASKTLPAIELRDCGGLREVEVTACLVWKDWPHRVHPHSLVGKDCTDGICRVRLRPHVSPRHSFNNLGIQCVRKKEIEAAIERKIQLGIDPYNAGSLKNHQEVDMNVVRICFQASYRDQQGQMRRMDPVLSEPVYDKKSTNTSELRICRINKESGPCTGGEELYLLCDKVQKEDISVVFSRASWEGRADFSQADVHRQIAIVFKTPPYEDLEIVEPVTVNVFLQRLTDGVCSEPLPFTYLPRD
# T2 sequence 2: T1 sequence
# [3] = biological target: C-Rel subunit;p50 subunit (Homo sapiens;Homo sapiens, UniProt Q04864;P19838 1-285;7-356)
# [4] = biological target: T3, C-Rel subunit;p52 subunit (Homo sapiens;Homo sapiens, UniProt Q04864;Q00653 1-285;4-332)
# T3 sequence 1: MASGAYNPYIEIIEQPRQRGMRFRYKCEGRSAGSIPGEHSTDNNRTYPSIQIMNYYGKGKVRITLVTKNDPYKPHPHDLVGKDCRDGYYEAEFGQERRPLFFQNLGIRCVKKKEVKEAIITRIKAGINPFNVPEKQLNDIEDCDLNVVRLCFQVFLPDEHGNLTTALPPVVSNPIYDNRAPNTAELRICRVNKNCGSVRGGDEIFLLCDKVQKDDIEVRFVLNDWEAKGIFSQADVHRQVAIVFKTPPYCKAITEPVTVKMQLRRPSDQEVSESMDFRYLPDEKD
# T3 sequence 2: T1 sequence
# Sequence of RELARELA (p65 homodimer) (Q04206 1-307): as the sequence (Q04206 1-307, chain 1 of 2) above
# Sequence of p50p50 homodimer (P19838 7-356): as the sequence (P19838 7-356, chain 2 of 2) above
Sequence,binding signal (RELARELA (p65 homodimer)) [z-score],binding signal (p50p50 homodimer) [z-score],binding signal (p52p52 homodimer) [z-score],binding signal [1] [z-score],binding signal [2] [z-score],binding signal (RELB subunit;p50 subunit) [z-score],binding signal (RELB subunit;p52 subunit) [z-score],binding signal [3] [z-score],binding signal [4] [z-score]
GGAAATGTCCC,1.93,0.902,1.14,1.27,1.05,0.938,0.986,0.9,0.975
AAAGGTCCCCT,-0.0302,1.09,0.848,0.65,0.742,1.05,0.989,0.669,0.512
GGGAAAGCCCC,3.52,1.48,3.39,3.02,3.27,3.3,2.95,2.45,3.53
AGAGAGATCCC,-0.281,-0.511,-0.367,-0.448,-0.506,-0.355,-0.569,-0.565,-0.502
AAGGTGTCCCT,-0.0449,0.811,0.895,0.784,0.967,1.01,1.5,0.63,0.562
CGGAAATCCCT,2.44,1.09,1.3,1.35,1.25,0.939,1.47,1.21,1.56
GAAGAAGCCCT,-0.988,-1.65,-0.651,-0.934,-0.868,-1.04,-0.801,-1.08,-0.998
GAGAAAGTCCC,1.97,1.14,1.91,1.51,1.47,1.81,1.7,1.39,1.69
AAGAGATCCCT,-0.452,-0.0204,-0.142,-0.376,-0.411,0.117,-0.279,-0.41,-0.484
CAATAATCCCT,-0.146,0.635,0.735,0.226,0.493,0.496,0.698,0.212,0.284
CAGGAAACCCC,2.37,1.03,1.38,1.38,1.31,0.925,1.39,1.04,1.76
GAAGATACCCT,-0.565,0.622,0.0699,0.217,0.0853,0.142,0.032,-0.0626,2.91e-05
AAGGGCCCCCT,-0.998,0.884,0.332,0.446,0.569,0.703,1.14,0.138,0.261
GAAGAGTTCCC,0.742,0.281,-0.0634,0.27,0.0483,0.132,-0.0744,0.46,0.057
